# Source: PubChem BioAssay (Tox21)
# “And” between values parts separate entries of the source, which are not always exact repeats. Identical values can stand only once. Unmarked numbers belong to inactive results. The call rests on the fitted dose curve.
# Assay: qHTS assay to identify small molecule agonists of the estrogen related receptor (ERR) signaling pathway from Tox21 library (AID 1224849); further: nearly all actives have a fitted effect of over 15% in size
# Conditions: ERR reporter cell line, ONE-Glo luciferase, 18 h; at 42.5 µM (top of the series)
# Excerpt: National Center for Advancing Translational Sciences [NCATS]
# NIH Chemical Genomics Center [NCGC]
# U.S. Environmental Protection Agency [EPA]
# National Institutes of Environmental Health Sciences [NIEHS]
# National Toxicology Program [NTP]
# Estrogen related receptors (ERRs), the first orphan nuclear receptors discovered, play an important role in the control of cellular energy metabolism. ERRs are required for high-energy production in response to the environmental challenges. ERR-alpha was also identified as an adverse marker for breast cancer progression; ERR-alpha-positive tumors have a poor prognosis. To screen and to identify environmental compounds that perturb the ERR signaling pathways could provide valuable information for potential therapeutic or preventive measures in the treatment of metabolic disease. For identifying ERR agonists, ERR cell line (provided by NTP) has been used to screen Tox21 10K library.
# The ERR cells were dispensed at 2,000 cells/5 ul/well in 1536-well white plates using a Multidrop dispenser. After the assay plates were incubated at a 37 C/5% CO2 incubator for 6 hours, 23 nL of compounds dissolved in DMSO, positive and negative controls or DMSO only was transferred to the assay plate by a pin tool. The plates were incubated at 37 C for 18 hours. 4 ul/well of One-Glo reagent was added into the assay plates using a Flying Reagent Dispenser. After 30-minute incubation at room temperature, the luminescence intensity in the plates was measured using a ViewLux plate reader.
# On the % scale 0 is the no-effect control and ±100 the full control effect.
row,Structure (SMILES),"activity change, positive = activation [%]"
1,O=c1[nH]c2ccccc2n1C1CCN(CCCC(c2ccc(F)cc2)c2ccc(F)cc2)CC1,-52.6
2,COc1ccc(N)cc1N,-34.8
3,Clc1ccc(COC(Cn2ccnc2)c2ccc(Cl)cc2Cl)cc1 (stereo not given),-55.4
4,Clc1ccc(C(c2ccc(Cl)cc2)C(Cl)(Cl)Cl)cc1,-17.1

# Same assay, conditions: ERR reporter cell line, ONE-Glo luciferase, 18 h; at 92.4 µM (top of the series)
row,Structure (SMILES),"activity change, positive = activation"
1,O=c1[nH]c2ccccc2n1C1CCN(CCCC(c2ccc(F)cc2)c2ccc(F)cc2)CC1,-79.9%
2,COc1ccc(N)cc1N,-69.2%
3,Clc1ccc(COC(Cn2ccnc2)c2ccc(Cl)cc2Cl)cc1 (stereo not given),-77.5% and -81.9%
4,Clc1ccc(C(c2ccc(Cl)cc2)C(Cl)(Cl)Cl)cc1,-47.6% and -41.9%

# Same assay, conditions: ERR reporter cell line, ONE-Glo luciferase, 18 h; at 92.4 µM (top of the series) unless noted
row,Structure (SMILES),"activity change, positive = activation"
1,COc1cc(C=O)cc2c1[C@H](COC(N)=O)[C@]1(OC(C)=O)ON2C[C@H]2[C@@H]1N2C(C)=O,-41%
2,CCC(C)c1cc(C(C)(C)C)cc(-n2nc3ccccc3n2)c1O (stereo not given),-0.703% [at 42.5 µM]
3,Clc1ccc(-c2ccc(Cl)c(Cl)c2Cl)c(Cl)c1Cl,6.41%
4,N#Cc1ccccc1Cl,1.91%
5,CC(C)CC(C)Nc1ccc(Nc2ccccc2)cc1 (stereo not given),-75.8%
6,COC[C@H](C)N(C(=O)CCl)c1c(C)csc1C,9.24%
7,BrC(Br)Br,0.336%
8,CS(=O)(=O)c1ccc(C(=O)C2C(=O)CCCC2=O)c([N+](=O)[O-])c1,-0.0686%
9,Oc1cc(Cl)c(Cl)c(Cl)c1,-65.2%
10,CC[C@H](C)[C@H]1O[C@]2(C=C[C@@H]1C)C[C@@H]1C[C@@H](C/C=C(\C)[C@@H](O[C@H]3C[C@H](OC)[C@@H](O[C@H]4C[C@H](OC)[C@@H](O)[C@H](C)O4)[C@H](C)O3)[C@@H](C)/C=C/C=C3\CO[C@@H]4[C@H](O)C(C)=C[C@@H](C(=O)O1)[C@]34O)O2,-67% [at 42.5 µM]
11,[Cl][Sn]([c]1ccccc1)([c]1ccccc1)[c]1ccccc1,-65.5% [at 19 µM]
12,Cc1ccc(C(=O)Cl)cc1,7.48%
13,Cc1ccc(CCl)cc1,-1.8%
14,C=CC(=O)N(C)C,-4.19%
15,CC(C)(c1ccc(O)c(-c2ccccc2)c1)c1ccc(O)c(-c2ccccc2)c1,-69.8%
16,O=c1c(C2CC(c3ccc(-c4ccc(Br)cc4)cc3)Cc3ccccc32)c(O)sc2ccccc12 (stereo not given),-54.2% [at 42.5 µM]

row,Structure (SMILES),"activity change, positive = activation"
1,CC(=O)/C=C/c1ccc2c(c1)OCO2,-46.7%
2,CC(C)(C)c1ccc(CSc2cnn(C(C)(C)C)c(=O)c2Cl)cc1,-52.9%
3,C[CH2][Hg][N]1C(=O)C2C(C1=O)C1(Cl)C(Cl)=C(Cl)C2(Cl)C1(Cl)Cl (stereo not given),-76.3% [at 19 µM]
4,ClC1=C(Cl)[C@]2(Cl)[C@@H]3[C@@H](Cl)[C@H](Cl)C[C@@H]3[C@@]1(Cl)C2(Cl)Cl,-5.06%
5,O=C1C=CC(=O)c2ccccc21,-74.8%
6,C[C@@H]1CC[C@@]2(OC1)O[C@H]1[C@@H](O)[C@H]3[C@@H]4CC[C@H]5C[C@@H](O[C@@H]6O[C@H](CO)[C@H](O[C@@H]7O[C@H](CO)[C@@H](O)[C@H](O[C@@H]8OC[C@@H](O)[C@H](O)[C@H]8O)[C@H]7O[C@@H]7O[C@H](CO)[C@@H](O)[C@H](O[C@@H]8O[C@H](CO)[C@@H](O)[C@H](O)[C@H]8O)[C@H]7O)[C@H](O)[C@H]6O)[C@H](O)C[C@]5(C)[C@H]4CC[C@]3(C)[C@H]1[C@@H]2C,-74.6%
7,CCS(=O)(=O)c1cccnc1S(=O)(=O)NC(=O)Nc1nc(OC)cc(OC)n1,6.39%
8,ClC1=C(Cl)[C@]2(Cl)[C@@H]3[C@@H](Cl)[C@@H](Cl)C[C@@H]3[C@@]1(Cl)C2(Cl)Cl,0.0857%
9,C=COCCCl,14.7%
10,Cc1cc(C(C)(C)c2cc(C)c(O)c(C)c2)cc(C)c1O,-83.8%
11,O=C(CBr)c1ccc(O)cc1,-26%
12,COc1cccc(C(=O)CCN[C@@H](C)[C@H](O)c2ccccc2)c1,2.02% [at 42.5 µM]
13,Cl/C=C\CCl,3.81%
14,C[As+](C)(C)CC(=O)[O-],5.87%
15,Oc1ccc(C(=C(Cl)Cl)c2ccc(O)cc2)cc1,-44.3%
16,S=C(SSC(=S)N1CCCCC1)N1CCCCC1,-70.7% [at 42.5 µM]
